Test results as given in PubChem BioAssay (Tox21).
Several values for one entry are separate records, joined by “and”; a condition that tells them apart may be missing. Identical values can stand only once. Inconclusive results are not listed. A call without a number means that no potency is given here. Activity calls are given as the source filed them. Calls follow the shape of the dose curve; as a rule, active = well fitted inhibition curve with a large enough effect in the repeat runs; inconclusive = weak or mixed curves; inactive = no such curve, though single readings can be large or run the other way.

Molecular target: Cytochrome P450 3A4 (Homo sapiens) (UniProt P08684)
Sequence (P08684 whole entry, looked up): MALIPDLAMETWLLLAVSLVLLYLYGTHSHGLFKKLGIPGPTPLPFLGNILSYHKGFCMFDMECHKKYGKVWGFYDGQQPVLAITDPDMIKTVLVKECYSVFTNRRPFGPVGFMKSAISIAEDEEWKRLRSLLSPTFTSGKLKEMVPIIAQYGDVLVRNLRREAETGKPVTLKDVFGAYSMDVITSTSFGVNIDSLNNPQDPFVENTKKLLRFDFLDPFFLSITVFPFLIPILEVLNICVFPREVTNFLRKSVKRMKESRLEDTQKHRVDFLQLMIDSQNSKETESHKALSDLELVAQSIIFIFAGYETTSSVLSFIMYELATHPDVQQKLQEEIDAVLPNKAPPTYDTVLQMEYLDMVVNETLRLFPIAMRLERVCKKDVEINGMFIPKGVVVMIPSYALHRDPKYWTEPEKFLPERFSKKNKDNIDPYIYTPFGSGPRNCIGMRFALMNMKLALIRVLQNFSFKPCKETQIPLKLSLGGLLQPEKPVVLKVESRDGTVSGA
Assay: Cytochrome P450 Family 3 Subfamily A Member 4 (CYP3A4) small molecule antagonists: luciferase reporter qHTS assay (AID 1671201); also: nearly all actives have a fitted effect of over 50% in size
Settings: P450-Glo CYP3A4 enzyme, luciferin luminescence, 1 h; series mostly up to 115 µM
How it was run: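 Proluciferin-to-luciferin conversion by CYP3A4, NADPH-regenerated, 1 h RT; luminescence read as RLU. Ketoconazole as control.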
Potency is read from the fitted curve at half-maximal effect.

| Structure (SMILES) | Potency |
| --- | --- |
| CC(C)(C)[C@@H](O)[C@@H](Cc1ccc(Cl)cc1)n1cncn1 | 112 nM (active) and 200 nM (active) |
| CCCCCCCCCCCCCCO | inactive |
| O=c1[nH]nnc2ccccc12 | inactive |
| Cc1cccc(O)c1 | inactive |
